According to PubChem BioAssay (Tox21):
Records with an inconclusive call do not appear. Active and inactive are the calls of the source. Unless noted, calls follow the shape of the dose curve; as a rule, active = well fitted curve in the direction sought with a large enough effect in the repeat runs; inconclusive = weak or mixed curves; inactive = no such curve, though single readings can be large; an effect the other way counts as inactive or inconclusive.

Experiments:
[1] = qHTS assay to identify small molecule agonists of the estrogen receptor alpha (ER-alpha) signaling pathway in the presence of an antagonist - cell viability counter screen (AID 1259386);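 also: series mostly up to about 92 µM; cells exposed to compounds for 22 h at 37 °C before the viability read; nearly all actives have a fitted effect of over 30% in size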
Method in brief: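 VM7Luc4E2, stripped-serum pre-culture 5 d; 24hr plating; +ICI-182,780 10.0nM final; cpds 15 conc, 22hr, 37C/5% CO2; CellTiter-Fluor added at 21hr, fluorescence 1hr later.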

[2] = target: Progesterone receptor (Homo sapiens) (UniProt P06401); experiment: qHTS assay to identify small molecule antagonists of the progesterone receptor (PR) signaling pathway (AID 1346795; active = well fitted inhibition curve with a large enough effect in the signal ratio in the repeat runs, not every such curve was filed as active; the % refers to the signal ratio)
Method in brief: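 PR-UAS-bla HEK293T cells carrying a UAS-driven beta-lactamase reporter were plated in medium with 2% charcoal-stripped FBS and rested 6 hr at 37C. Compounds were added with 1 nM R5020 (final) for 16 hr, then FRET substrate loaded 2 hr at room temperature.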

[3] = qHTS assay to identify small molecule agonists of the progesterone receptor (PR) signaling pathway - cell viability counter screen (AID 1346799; calls by dose curve; also: nearly all actives have a fitted effect of over 45% in size)
Method in brief: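 PR-UAS-bla HEK293T cells, 3,000 per well in medium with 2% charcoal-stripped FBS, were preincubated 6 hr at 37C, then exposed to compounds for 16 hr; viability was read as CellTiter-Glo luminescence after 30 min at room temperature.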

[4] = qHTS assay to identify small molecule antagonists of the TGF-beta/Smad signaling pathway - cell viability counter screen (AID 1346824); also: nearly all actives have a fitted effect of over 50% in size
Method in brief: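 SBE-bla HEK 293T cells, incubated overnight, then compound plus 0.25 ng/mL TGF-beta1 (stock added) for 5 hr at 37 C. Viability was read in the same wells by CellTiter-Glo luminescence after 30 min at room temperature.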

[5] = qHTS assay to identify small molecule agonists of the TGF-beta/Smad signaling pathway (AID 1346859; active = well fitted activation curve with a large enough effect in the signal ratio in the repeat runs, not every such curve was filed as active; the % refers to the signal ratio; also: series mostly up to about 77 µM)
Method in brief: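 HEK 293T cells stably carrying a beta-lactamase reporter driven by the Smad binding element were seeded overnight, exposed to DMSO-dissolved compounds for 5 hr at 37 C, 5% CO2, then loaded with FRET substrate for 2 hr at room temperature.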

[6] = target: Thyrotropin-releasing hormone receptor (Homo sapiens) (UniProt P34981); experiment: qHTS assay to identify small molecule antagonists of the thyrotropin-releasing hormone receptor (TRHR) signaling pathway (AID 1346877; active = well fitted inhibition curve with a large enough effect in the repeat runs, not every such curve was filed as active; also: series mostly up to about 51 µM)
Method in brief: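 Intracellular calcium fluorescence, read kinetically every second over 3 min, reports TRH-evoked signalling in HEK293 cells carrying TRHR. Test compounds were added 5 min ahead of a 1 nM TRH challenge.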

[7] = target: Thyrotropin-releasing hormone receptor (Homo sapiens) (UniProt P34981); experiment: qHTS assay to identify small molecule agonists of the thyrotropin-releasing hormone receptor (TRHR) signaling pathway (AID 1346891; calls by dose curve; also: series mostly up to about 58 µM)
Method in brief: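 TRHR-expressing HEK293 cells were plated 18 h at 37 °C/5% CO2, loaded with calcium dye 2 h at 37 °C, then given compound in DMSO; fluorescence was read kinetically for 3 min at 1 s intervals.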

[8] = Human pregnane X receptor (PXR) small molecule agonists, qHTS cell viability counter screen (AID 1346977); also: nearly all actives have a fitted effect of over 50% in size
Method in brief: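 PXR-Luc HepG2 cells in medium with 5% charcoal-stripped FBS were pre-incubated 5hr, then exposed to compounds for 24hr at 37C. Viability was read in the same wells by CellTiter-Fluor fluorescence, reagent added after 23hr with a 1hr incubation.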

[9] = Caspase-3/7 induction in HepG2 cells by small molecules, qHTS assay (AID 1346978); also: nearly all actives have a fitted effect of over 15% in size
Method in brief: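 Wild-type HepG2 cells, 2,000/well, settled 5 hr at 37 C and 5% CO2, then compound-treated for 17 hr; caspase-3/7 activity read by luminescent Caspase-Glo 3/7 after 30 min at room temperature.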

[10] = Caspase-3/7 induction in CHO-K1 cells by small molecules, qHTS cell viability counter screen (AID 1346979); also: nearly all actives have a fitted effect of over 35% in size
Method in brief: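 Wild-type CHO-K1 cells were seeded at 1,500 per well, rested 5hr at 37 C, then exposed to compounds in DMSO. After 16hr, CellTiter-Fluor reagent was added and fluorescence read 1hr later as the viability measure.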

[11] = Caspase-3/7 induction in CHO-K1 cells by small molecules, qHTS assay (AID 1346980); also: nearly all actives have a fitted effect of over 15% in size
Method in brief: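 Wild-type CHO-K1 cells exposed to compounds for 17hr at 37 C, 5% CO2. Caspase-3/7 activity then measured by Caspase-Glo 3/7 luminescence after 30min at room temperature.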

[12] = Caspase-3/7 induction in HepG2 cells by small molecules, qHTS cell viability counter screen (AID 1346981); also: series mostly up to about 92 µM; nearly all actives have a fitted effect of over 30% in size
Method in brief: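 HepG2, WT, 2,000 cells/well; 5 hr pre-incubation 37 C/5% CO2; compound pin-transferred from DMSO; 16 hr exposure; CellTiter-Fluor, 1 hr; fluorescence read.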

[13] = target: Nuclear receptor subfamily 1 group I member 2 (Homo sapiens) (UniProt O75469); experiment: Human pregnane X receptor (PXR) small molecule agonists, qHTS assay (AID 1346982); also: nearly all actives have a fitted effect of over 35% in size
Method in brief: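 Luciferase signal from ONE-Glo (30 min, room temperature) measured activation of hPXR-driven CYP3A4 reporter expression in PXR-Luc HepG2 cells treated with compounds for 24 hr at 37 C.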

[14] = target: Progesterone receptor (Homo sapiens) (UniProt P06401); experiment: qHTS assay to identify small molecule agonists of the progesterone receptor (PR) signaling pathway (AID 1346784; calls by dose curve; also: nearly all actives have a fitted effect of over 30% in size)
Method in brief: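 PR-UAS-bla HEK 293T cells carrying a UAS-driven beta-lactamase reporter were seeded in medium with 2% charcoal-stripped FBS, preincubated 6 hr at 37C, then exposed to compounds in DMSO for 16 hr; agonism was read by LiveBLAzer B/G FRET fluorescence.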

[15] = qHTS assay to identify small molecule antagonists of the progesterone receptor (PR) signaling pathway - cell viability counter screen (AID 1346798); also: series mostly up to about 92 µM; nearly all actives have a fitted effect of over 50% in size
Method in brief: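 PR-UAS-bla HEK293T cells in medium with 2% charcoal-stripped FBS were treated with compounds plus R5020 for 16 hr at 37C. Cell viability was then read by CellTiter-Glo luminescence after 30 min at room temperature in the same wells.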

[16] = qHTS assay to identify small molecule agonists of the TGF-beta/Smad signaling pathway - cell viability counter screen (AID 1346829); also: top concentration of the series differs between compounds; nearly all actives have a fitted effect of over 45% in size
Method in brief: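 CellTiter-Glo luminescence readout; SBE-bla HEK 293T cells, overnight plating, compound 5 hr at 37 C/5% CO2, then bla substrate 2 hr RT, then CellTiter-Glo 30 min RT.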

[17] = qHTS assay to identify small molecule agonists or antagonists of the thyroid stimulating hormone receptor (TSHR) signaling pathway - wild type cell line counter screen (AID 1259384; calls by dose curve)
Method in brief: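 Wild-type Hek293 cells, 800/well, 18 h at 37C, then compound with Ro20-1724 for 30 min RT. cAMP by HTRF (cAMP-d2/anti-cAMP cryptate), 1 h RT, fluorescence read. 15 concentrations, triplicates.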

[18] = target: Nuclear receptor subfamily 1 group I member 2 (Rattus norvegicus) (UniProt Q9R1A7); experiment: Rat pregnane X receptor (rPXR) activation by small molecules, qHTS assay (AID 1346983); details: rPXR luciferase reporter cells, One-Glo luminescence, 24 h; max activation: active compounds read high; also: nearly all actives have a fitted effect of over 20% in size
Method in brief: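 Cell-based rPXR activation assay: rPXR cells, 2,000 per well, rested 5hr at 37 C, then exposed to compounds in DMSO for 24 hr at 37 C. Luciferase activity read by One-Glo luminescence after 30 min at room temperature.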
% is scaled to controls: 0 for no effect and ±100 for the full control effect.

Chain of Thyrotropin-releasing hormone receptor (Homo sapiens) (P34981 whole entry, looked up): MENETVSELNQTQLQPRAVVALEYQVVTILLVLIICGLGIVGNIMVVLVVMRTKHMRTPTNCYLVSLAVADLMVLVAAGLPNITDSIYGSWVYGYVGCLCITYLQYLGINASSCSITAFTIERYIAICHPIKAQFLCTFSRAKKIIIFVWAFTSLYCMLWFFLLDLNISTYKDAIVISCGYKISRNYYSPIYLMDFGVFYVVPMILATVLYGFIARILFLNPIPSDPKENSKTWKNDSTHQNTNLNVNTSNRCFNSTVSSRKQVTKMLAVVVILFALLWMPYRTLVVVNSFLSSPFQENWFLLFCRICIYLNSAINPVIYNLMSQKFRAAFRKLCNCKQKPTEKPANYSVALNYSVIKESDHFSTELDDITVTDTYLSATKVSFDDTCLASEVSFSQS
Chain of Progesterone receptor (Homo sapiens) (P06401 whole entry, looked up): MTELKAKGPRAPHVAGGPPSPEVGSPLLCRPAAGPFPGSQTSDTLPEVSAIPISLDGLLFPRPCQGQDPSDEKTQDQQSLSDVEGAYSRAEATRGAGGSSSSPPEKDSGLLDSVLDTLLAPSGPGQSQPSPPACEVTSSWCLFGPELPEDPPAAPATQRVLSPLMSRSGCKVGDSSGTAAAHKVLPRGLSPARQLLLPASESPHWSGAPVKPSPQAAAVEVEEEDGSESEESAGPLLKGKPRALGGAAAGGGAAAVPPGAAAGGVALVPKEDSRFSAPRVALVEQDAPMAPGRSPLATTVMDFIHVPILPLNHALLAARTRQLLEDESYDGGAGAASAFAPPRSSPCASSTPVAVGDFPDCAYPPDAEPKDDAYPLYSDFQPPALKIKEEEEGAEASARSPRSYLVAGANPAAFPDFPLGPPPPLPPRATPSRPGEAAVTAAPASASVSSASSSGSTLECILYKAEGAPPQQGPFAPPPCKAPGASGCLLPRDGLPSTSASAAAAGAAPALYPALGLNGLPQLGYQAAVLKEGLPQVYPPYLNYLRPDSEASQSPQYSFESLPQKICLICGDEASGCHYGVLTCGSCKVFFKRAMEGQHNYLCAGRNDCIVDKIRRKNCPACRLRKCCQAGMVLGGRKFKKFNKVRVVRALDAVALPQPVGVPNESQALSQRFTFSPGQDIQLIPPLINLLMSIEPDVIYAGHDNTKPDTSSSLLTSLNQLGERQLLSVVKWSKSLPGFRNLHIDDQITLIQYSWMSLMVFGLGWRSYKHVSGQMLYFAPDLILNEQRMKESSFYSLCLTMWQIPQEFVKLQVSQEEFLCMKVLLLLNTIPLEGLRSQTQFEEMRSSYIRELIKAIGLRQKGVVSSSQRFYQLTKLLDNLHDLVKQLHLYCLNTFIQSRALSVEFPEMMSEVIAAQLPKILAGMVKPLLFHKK
Chain of Nuclear receptor subfamily 1 group I member 2 (Homo sapiens) (O75469 whole entry, looked up): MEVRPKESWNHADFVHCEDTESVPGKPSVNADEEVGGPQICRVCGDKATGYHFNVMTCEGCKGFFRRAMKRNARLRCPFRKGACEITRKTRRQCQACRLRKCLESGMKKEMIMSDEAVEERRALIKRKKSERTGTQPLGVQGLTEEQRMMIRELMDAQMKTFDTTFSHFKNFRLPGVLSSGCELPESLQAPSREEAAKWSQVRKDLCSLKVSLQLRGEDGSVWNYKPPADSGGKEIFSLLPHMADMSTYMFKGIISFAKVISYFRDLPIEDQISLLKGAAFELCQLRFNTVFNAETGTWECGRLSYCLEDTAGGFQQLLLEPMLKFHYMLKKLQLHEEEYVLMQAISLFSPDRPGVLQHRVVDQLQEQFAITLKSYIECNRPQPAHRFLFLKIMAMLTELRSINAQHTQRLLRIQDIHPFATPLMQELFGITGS
Chain of Nuclear receptor subfamily 1 group I member 2 (Rattus norvegicus) (Q9R1A7 whole entry, looked up): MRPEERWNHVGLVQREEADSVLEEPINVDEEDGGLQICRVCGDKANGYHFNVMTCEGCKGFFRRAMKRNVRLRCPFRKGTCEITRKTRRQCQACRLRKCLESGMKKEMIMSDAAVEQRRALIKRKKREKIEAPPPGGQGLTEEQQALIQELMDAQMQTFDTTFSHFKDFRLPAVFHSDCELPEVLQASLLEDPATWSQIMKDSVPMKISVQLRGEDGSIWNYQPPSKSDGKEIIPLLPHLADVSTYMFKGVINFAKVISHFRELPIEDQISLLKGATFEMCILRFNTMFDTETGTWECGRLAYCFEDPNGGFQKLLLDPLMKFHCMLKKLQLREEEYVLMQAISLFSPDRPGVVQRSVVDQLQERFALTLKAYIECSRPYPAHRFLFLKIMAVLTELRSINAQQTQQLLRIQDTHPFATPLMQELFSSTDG

CC(=O)c1c(C)cc(C(C)(C)C)cc1C
inactive: outcome [1] | Potency [2] | Potency [3] | outcome [4] | outcome [5] | outcome [6] | Potency [7] | outcome [8] | outcome [9] | Potency [10] | outcome [11] | outcome [12] | Potency [13]

Cc1ccc2cccnc2c1
inactive: outcome [1] | Potency [14] | Potency [2] | outcome [15] | Potency [3] | outcome [5] | outcome [6] | Potency [7] | outcome [8] | outcome [9] | Potency [10] | outcome [11] | outcome [12] | Potency [13]

C=CC(=O)OCCOCCOCC
inactive: outcome [1] | Potency [14] | outcome [15] | Potency [3] | outcome [4] | outcome [16] | outcome [5] | outcome [8] | outcome [9] | outcome [11] | outcome [12] | Potency [13]

CN(C)c1cc(NC(=O)CNC(C)(C)C)c(O)c2c1C[C@H]1C[C@H]3[C@H](N(C)C)C(=O)C(C(N)=O)=C(O)[C@@]3(O)C(=O)C1=C2O
inactive: outcome [17] | outcome [1] | Potency [14] | outcome [15] | Potency [3] | outcome [4] | outcome [16] | outcome [5] | outcome [6] | Potency [7] | outcome [8] | outcome [9] | Potency [10] | outcome [11] | outcome [12] | Potency [13]

O=S(=O)(O)c1ccc(Cl)cc1
inactive: outcome [1] | Potency [2] | outcome [15] | Potency [3] | outcome [4] | outcome [16] | outcome [5] | outcome [6] | outcome [8] | outcome [9] | Potency [10] | outcome [11] | outcome [12] | Potency [13]

CC(O)C(CO)C(C)O (centres undefined)
inactive: outcome [17] | outcome [1] | Potency [14] | Potency [2] | Potency [3] | outcome [4] | outcome [16] | outcome [5] | outcome [6] | Potency [7] | outcome [8] | outcome [9] | Potency [10] | outcome [11] | outcome [12] | Potency [13]

CN1C(CCl)Nc2cc(Cl)c(S(N)(=O)=O)cc2S1(=O)=O (centres undefined)
inactive: outcome [1] | Potency [14] | Potency [2] | outcome [15] | Potency [3] | outcome [4] | outcome [16] | outcome [5] | outcome [8] | outcome [9] | Potency [10] | outcome [11] | outcome [12] | Potency [13] | max activation [18] -9.91%

O=Cc1ccc(C(=O)O)cc1
inactive: outcome [17] | outcome [1] | outcome [15] | Potency [3] | outcome [16] | outcome [5] | outcome [6] | Potency [7] | outcome [8] | outcome [9] | Potency [10] | outcome [11] | outcome [12] | Potency [13]

O=C1Nc2ccccc2C1=O
inactive: outcome [17] | outcome [1] | Potency [14] | Potency [3] | outcome [4] | outcome [16] | outcome [5] | outcome [6] | Potency [7] | outcome [8] | outcome [9] | Potency [10] | outcome [11] | outcome [12] | Potency [13]
